Records with an inconclusive call do not appear. Entries that show only a call come without a potency. Calls of active or inactive are those of the source. Calls come from the whole dose curve; as a rule, active = well fitted inhibition curve with a large enough effect; inconclusive = small, poorly fitted or top-dose-only effect; inactive = flat fitted curve, though single readings scatter.

The record followed here is PubChem BioAssay (NCATS).

Sequence of Calcium and integrin-binding protein 1 (Homo sapiens) (Q99828 whole entry, looked up): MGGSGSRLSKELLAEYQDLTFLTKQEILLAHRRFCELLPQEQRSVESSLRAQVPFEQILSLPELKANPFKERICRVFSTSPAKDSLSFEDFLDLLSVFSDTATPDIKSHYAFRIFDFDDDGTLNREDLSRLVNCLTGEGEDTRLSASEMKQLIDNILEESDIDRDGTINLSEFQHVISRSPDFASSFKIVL

The experiment deals with Calcium and integrin-binding protein 1 (Homo sapiens) (UniProt Q99828). In words: Primary qHTS for Identification of Calcium Integrin Binding Protein 1 (CIB1) Competitor (AID 1508620). Note: top concentration of the series differs between compounds. To be noted: CIB1-GST / FITC-alphaIIb peptide fluorescence polarization; series mostly up to 114 µM. The essentials:
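Fluorescence polarization competition: GST-tagged CIB1 (1 uM final) preincubated with compound 15 min at room temperature, then FITC-labelled alphaIIb peptide (100 nM final) added. After 15 min at room temperature, polarization read at Ex 480/Em 540.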
With `O=C(O)c1ccc2c(c1)C(=O)N([C@]1(C(=O)O)C[C@H]1c1ccccc1)C2=O`, the Potency entry is “inactive”.
Consider `CCOC(=O)c1ccc(-c2ccc3ncnc(N(C)Cc4ccc(C)o4)c3c2)o1`, for which the Potency entry was “inactive”.
`CN(C)c1cccc(-c2nccc(N3CCC(C(N)=O)CC3)n2)c1`: the Potency result was “inactive”.
In the case of `O=C(Cc1ccc(Cl)c(Cl)c1)Nc1ccc(S(=O)(=O)Nc2cccc(O)c2)cc1`, the Potency result was “inactive”.
As for `COc1ccc(-c2ccc(=O)n(CC(=O)NCCc3ccccc3)n2)cc1OC`, the Potency entry is “inactive”.
`O=C(Nc1ccc(-c2cn[nH]c2)cc1)Nc1nnc(-c2ccncc2)s1`: the Potency result is “inactive”.
`O=C1CCCC2=C1C(c1cccc(Cl)c1)N=C(Nc1nc3ccccc3o1)N2` (stereo not given): the Potency result was “inactive”.
Turning to `O=C1NC(=O)/C(=C/c2cccn2-c2ccc(P(=O)(O)O)cc2)N1`, the Potency entry was “inactive”.
Regarding `O=C(NCCc1nc2ccccc2n1CCOc1ccc(C(F)(F)F)cc1)C1CCCCC1`, the Potency result was “inactive”.
For the molecule `Cc1cnc(-c2ccccc2C2COC2)nc1NCc1ccc(-c2cccnc2)cc1`, the Potency entry was “inactive”.
For the molecule `Oc1cc(Nc2cccnc2)cc2cccnc12`, the Potency entry was “inactive”.
With `COc1cc(NC(=O)c2cnn3c(C)cc(C)nc23)cc(OC)c1OC`, the Potency result is “inactive”.
Regarding `CC(C)(C)OC(=O)NCC(=O)NNC(=O)C(C(=O)OCc1ccccc1)c1ccccc1` (stereo not given), the Potency entry is “inactive”.
Regarding `COc1ccc([S+](=O)([O-])N2CCCN([S+](=O)([O-])c3ccc(OC)c(NC(C)=O)c3)CC2)cc1NC(C)=O`, the Potency entry is “inactive”.
For the molecule `Cc1ccccc1C[C@H](C(=O)O)N1C(=O)c2ccc(C(=O)O)cc2C1=O`, the Potency result was “inactive”.
For the molecule `NC(=O)c1ccccc1-c1noc(-c2ccccc2F)n1`, the Potency entry was “inactive”.
Consider `Cc1ccc(CC(=O)Nc2nc(-c3ccc4c(c3)CCN4C(=O)c3ccccc3C)c(C)s2)cc1C`, for which the Potency entry is “inactive”.
In the case of `COc1cccc(NC(=O)C(OC(=O)CNC(=O)c2ccccc2)c2ccccc2)c1` (stereo not given), the Potency entry is “inactive”.
As to `O=C(O)c1sc2c(c1-c1nc3ccccc3s1)CCNC2`, the Potency result was “inactive”.
Regarding `COc1ccc(S(=O)(=O)Nc2ccc(C)c(C)c2)cc1`, the Potency result was “inactive”.
To `COc1cc2nc(N3CCN(C)CC3)nc(NCCN(C)C)c2cc1OC` belongs “inactive”; to `O=C(Nc1nc2cc(C(F)(F)F)ccc2s1)c1ccc(-c2cccc([N+](=O)[O-])c2)o1`, “inactive”.
Take `c1cncc(-c2ccc(CNc3nc(-n4ccnc4)nc4ccccc34)cc2)c1`: the Potency result is “inactive”.
To `Cc1ccc(N[S+](=O)([O-])c2cc3c(cc2NC2CC2)NC(=O)CC3)cc1C` belongs “inactive”; to `CN(C)c1ccc(C(=O)NCC(=O)OC(C(=O)Nc2cc(C(F)(F)F)ccc2Cl)c2ccccc2)cc1` (stereo not given), “inactive”; to `CC(=O)NC(C)c1cc(F)c2cccnc2c1O` (stereo not given), “inactive”.
On to `O=C(Nc1cccc(C(=O)O)c1)Nc1nnc(-c2ccncc2)s1`, for which the Potency result is “inactive”.
For the molecule `COc1ccc(C2Nc3ccccc3C(=O)N2Cc2ccco2)cc1COc1cccc(NC(C)=O)c1` (stereo not given), the Potency result is “inactive”.
For `O=C1CCc2cc(S(=O)(=O)Nc3ccccn3)ccc2N1`, the Potency entry is “inactive”.
As to `COc1cc(F)c(S(=O)(=O)N2CCCN(S(=O)(=O)c3ccc4c(c3)OCCO4)CC2)c(F)c1`, the Potency entry was “inactive”.
`O=C(Nc1ccc(Oc2ccccc2)cc1)Nc1nnc(-c2ccncc2)s1`: the Potency entry was “inactive”.
As to `COc1ccc(C2Nc3ccccc3C(=O)N2CCCN(C)C)cc1COc1c(C)cc(NC(C)=O)cc1C` (stereo not given), the Potency result is “inactive”.
`Cc1ccc(-c2ccc(=O)n(CC(=O)NCCCc3ccccn3)n2)cc1`: the Potency entry was “inactive”.
As to `c1nc(NCc2ccoc2)c2cc(-c3ccc4c(c3)OCO4)ccc2n1`, the Potency entry was “inactive”.
For `Cc1nnc(-c2cnn(C)c2N)n1CCCn1ccnc1`, the Potency result is “inactive”.
Turning to `CC(C)Oc1ccc(-c2csc(N3CCC(C(N)=O)CC3)n2)cc1`, the Potency result is “inactive”.
In the case of `O=C(Cc1ccccc1)Nc1sc2c(c1C(=O)Nc1cccc(Cl)c1)CCCC2`, the Potency entry is “inactive”.
Regarding `COc1cccc(S(=O)(=O)NC2CCN(C#N)C2)c1` (stereo not given), the Potency result is “inactive”.
In the case of `Cc1cccc(CNc2ncnc3ccc(-c4ccc5c(ccn5C)c4)cc23)c1`, the Potency entry was “inactive”.
To `Fc1cc(Nc2nc(-c3ccncc3)nc3ccccc23)ccc1-n1cncn1` belongs “inactive”.
